# Bioassay records: PubChem BioAssay, Broad Institute
# Shown is part of a subset that was picked to be rich in hits.
# IDE exosite inh: exo-site inhibitors of human IDE, primary screen, biochemical, fluorescence anisotropy, probe displacement. AID 1259349, 2017. purified IDE, FL-6b probe fluorescence polarization; stronger effect = lower value. 6.3% of 17,000 active. z-score at 20 µM;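 active = z-score of -3 or lower, meaning strong loss of probe binding signal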;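 note: His-tagged human IDE residues 42-1019 made in E. coli with 30 nM FL-6b probe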
# Target sequence (P14735 42-1019 limits assumed): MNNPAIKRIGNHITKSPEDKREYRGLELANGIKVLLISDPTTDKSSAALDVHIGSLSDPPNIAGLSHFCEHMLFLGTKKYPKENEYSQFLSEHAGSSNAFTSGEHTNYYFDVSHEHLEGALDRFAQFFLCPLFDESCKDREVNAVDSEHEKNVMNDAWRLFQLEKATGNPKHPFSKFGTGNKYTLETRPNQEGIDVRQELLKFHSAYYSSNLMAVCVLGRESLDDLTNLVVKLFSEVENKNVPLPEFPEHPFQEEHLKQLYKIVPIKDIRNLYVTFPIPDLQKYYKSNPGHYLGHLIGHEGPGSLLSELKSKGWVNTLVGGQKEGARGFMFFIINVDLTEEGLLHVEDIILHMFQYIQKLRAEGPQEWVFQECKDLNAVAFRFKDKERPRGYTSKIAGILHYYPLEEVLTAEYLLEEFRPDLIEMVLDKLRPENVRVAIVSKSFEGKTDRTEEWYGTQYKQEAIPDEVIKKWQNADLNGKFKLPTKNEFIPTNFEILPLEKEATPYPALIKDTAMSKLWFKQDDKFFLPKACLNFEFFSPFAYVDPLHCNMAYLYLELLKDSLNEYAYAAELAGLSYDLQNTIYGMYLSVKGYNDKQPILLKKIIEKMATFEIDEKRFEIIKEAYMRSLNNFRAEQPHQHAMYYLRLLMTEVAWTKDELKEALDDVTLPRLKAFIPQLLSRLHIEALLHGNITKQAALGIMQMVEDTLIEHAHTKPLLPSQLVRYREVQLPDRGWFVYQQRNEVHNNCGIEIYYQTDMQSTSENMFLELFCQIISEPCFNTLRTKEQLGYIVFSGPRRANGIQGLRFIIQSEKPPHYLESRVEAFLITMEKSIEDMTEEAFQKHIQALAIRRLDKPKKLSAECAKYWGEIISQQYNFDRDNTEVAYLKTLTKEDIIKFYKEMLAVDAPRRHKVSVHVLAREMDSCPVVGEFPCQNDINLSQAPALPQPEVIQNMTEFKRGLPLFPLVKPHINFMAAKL
# * hit, by the source's call.
SMILES,IDE exosite inh
COc1cccc(NC(=O)N2CC(=O)N3[C@H](CO)[C@H](c4ccc(Br)cc4)[C@@H]3C2)c1,2.1
O=C(NC1CCCC1)N1CCCCN2[C@H](CO)[C@H](c3ccc(-c4ccncc4)cc3)[C@H]2C1,4.5
O=C(Cc1ccccn1)N1CC(=O)N2[C@@H](CO)[C@H](c3ccc(C#CC4CCCCC4)cc3)[C@@H]2C1,-0.17
OC[C@H]1[C@H](c2ccc(C#Cc3ccccc3F)cc2)[C@@H]2CN(CC3CCOCC3)CCCCN12,0.24
COc1ccccc1-c1ccccc1[C@@H]1[C@@H](CO)N(C(=O)C2CCC2)[C@H]1C#N,2.7
CC(C)(O)C#Cc1ccc([C@H]2[C@@H](CO)N3CCCCN(C(=O)c4ccncc4)C[C@@H]23)cc1,1.8
COc1ccc(-c2ccc([C@H]3[C@@H](CO)N4C(=O)CN(C(=O)c5cccnc5)C[C@@H]34)cc2)cc1,2.7
Fc1cccc(-c2ccc(C3[C@H]4CNC[C@@H]3N4Cc3ccccc3F)cc2)c1 (some centres not stated),2.5
O=C(Nc1ccccc1F)N1CCCCN2[C@H](CO)[C@H](c3ccc(-c4cccnc4)cc3)[C@H]2C1,-0.4
O=C(NC[C@@H]1[C@H](c2ccccc2)[C@H](CO)N1Cc1ccccn1)C1CC1,4.4
O=C(c1ccccn1)N1CC(=O)N2[C@H](C1)[C@H](c1ccc(C#CCc3ccccc3)cc1)[C@@H]2CO,0.049
C[C@H]1CN([C@@H](C)CO)C(=O)c2cc(NC(=O)C3CC3)ccc2O[C@H]1CN(C)S(=O)(=O)c1ccccc1,0.3
O=C(Nc1cccc(F)c1)N1C[C@@H]2N[C@H](C1)C2c1ccc(-c2ccccc2F)cc1 (some centres not stated),-0.69
CC(C)CC#Cc1ccc([C@H]2[C@H](CO)N3C(=O)CN(C(=O)Cc4ccccc4)C[C@@H]23)cc1,1.9
COCC(=O)N1CCCCN2[C@H](C1)[C@@H](c1ccc(C#Cc3ccc(OC)cc3)cc1)[C@@H]2CO,4.1
CCS(=O)(=O)Nc1ccc2c(c1)C(=O)N(C)[C@@H]1CC[C@H](CC(=O)N[C@@H]3CCN(Cc4ccccc4)C3)O[C@@H]1CO2,-0.41
C[C@H](CO)N1C[C@H](C)[C@@H](CN(C)C(=O)c2ccccc2)Oc2ncc(C#Cc3ccccc3)cc2C1=O,-2.2
CCS(=O)(=O)Nc1ccc2c(c1)C(=O)N(C)[C@H]1CC[C@@H](CC(=O)NCc3ccc(OC)cc3)O[C@@H]1CO2,-4.2*
CCCNC(=O)N1[C@H](CNC(C)=O)[C@@H](c2ccccc2)[C@@H]1CO,3.4
COC(=O)c1ccc(CN2CC(=O)N3[C@H](CO)[C@H](c4ccc(-c5ccccc5)cc4)[C@@H]3C2)cc1,2.6
C[C@H]1CN([C@@H](C)CO)C(=O)c2ccccc2-c2ccccc2CO[C@H]1CN(C)C(=O)[C@@H]1CCCN1C,-0.57
O=S(=O)(c1ccc(F)cc1)N1CCCCN2[C@H](C1)[C@@H](c1ccc(-c3cncnc3)cc1)[C@@H]2CO,0.5
COCC#Cc1ccc([C@@H]2[C@H](CO)N3CCCCN(C(=O)NC4CCCC4)C[C@@H]23)cc1,-1.1
O=C(c1ccccn1)N1CC(=O)N2[C@H](CO)[C@H](c3ccc(C#CCc4ccccc4)cc3)[C@@H]2C1,-1.8
O=C(c1ccc(F)cc1)N1CC(=O)N2[C@@H](CO)[C@H](c3ccc(-c4ccccc4)cc3)[C@@H]2C1,-1.3
SMILES,IDE exosite inh
O=C(c1cccnc1)N1CC(=O)N2[C@@H](CO)[C@H](c3ccc(-c4ccc(F)cc4)cc3)[C@@H]2C1,2.7
Cc1cccc(-c2ccc([C@H]3[C@@H](CO)N4C(=O)CN(C(=O)c5cccnc5)C[C@@H]34)cc2)c1,-8.6*
COCC(=O)N(C[C@H]1N[C@H](CO)[C@@H]1c1ccc(-c2ccccc2)cc1)C(C)C,1.2
O=C1CN(Cc2ccc(F)cc2)C[C@H]2[C@@H](c3ccc(-c4cccnc4)cc3)[C@H](CO)N12,0.5
COc1cccc(NC(=O)Nc2ccc3c(c2)C(=O)N(C)C[C@@H](OC)[C@H](C)CN[C@@H](C)CO3)c1,0.18
COc1cccc(-c2ccc([C@@H]3[C@H](CO)N4C(=O)CN(C(=O)C5CCC5)C[C@@H]34)cc2)c1,-10*
Cc1ccccc1-c1ccc([C@@H]2[C@@H](CO)N3CCCCN(C(=O)Nc4cccc(F)c4)C[C@@H]23)cc1,-1.5
CS(=O)(=O)N1[C@@H](C#N)[C@@H](c2ccccc2-c2ccccc2F)[C@@H]1CO,1.2
CN(C)CC(=O)N1CCCCN2[C@H](CO)[C@H](c3ccc(/C=C/c4ccccc4)cc3)[C@H]2C1,-11*
N#C[C@@H]1[C@@H](c2ccc(-c3ccccc3F)cc2)[C@@H](CO)N1C(=O)C1CCC1,1.2
O=C(c1cnccn1)N1CC(=O)N2[C@H](CO)[C@@H](c3ccc(-c4cccc(F)c4)cc3)[C@@H]2C1,-3.7*
C[C@@H]1CN([C@@H](C)CO)C(=O)c2ccccc2-c2ccccc2CO[C@@H]1CN(C)C(=O)CCC(F)(F)F,-0.18
COCC(=O)Nc1ccc2c(c1)[C@H]1C[C@H](CC(=O)N[C@H](C)c3ccccc3)O[C@@H](CO)[C@H]1O2,-1.5
COCC(=O)N1CCCCN2[C@H](CO)[C@H](c3ccc(-c4cccc(C)c4)cc3)[C@H]2C1,-4.7*
O=C(C[C@H]1C[C@H]2c3cc(NC(=O)c4ccc5c(c4)OCO5)ccc3O[C@H]2[C@@H](CO)O1)NCCN1CCCCC1,-0.42
Cc1ccccc1-c1ccc(C2[C@H]3CNC[C@@H]2N3S(=O)(=O)c2ccccc2)cc1 (some centres not stated),-1.5
Cc1ccc(-c2ccc([C@@H]3[C@H]4CN(C(=O)c5cccnc5)CC(=O)N4[C@H]3CO)cc2)cc1,-3.6*
Cc1cccc(-c2ccc([C@@H]3[C@H](CO)N4CCCCN(S(=O)(=O)c5ccccc5F)C[C@@H]34)cc2)c1,-22*
O=C(Nc1ccccc1Cl)N1[C@@H]2CNC[C@H]1C2c1ccc(-c2ccccc2)cc1 (some centres not stated),1.2
O=C(CC1CC1)N1CC(=O)N2[C@@H](CO)[C@H](c3ccc(-c4cccnc4)cc3)[C@@H]2C1,2.9
COc1cccc(C(=O)Nc2ccc3c(c2)C(=O)N(C)[C@@H]2CC[C@@H](CC(=O)N[C@@H](C)c4ccccc4)O[C@@H]2CO3)c1,0.59
CC(=O)N1CC(=O)N2[C@H](C1)[C@H](c1ccc(C#CC(C)C)cc1)[C@@H]2CO,0.56
O=C(NC1CCCC1)N1CC(=O)N2[C@H](C1)[C@@H](c1ccc(-c3ccc(F)cc3)cc1)[C@@H]2CO,1.2
O=C(NC1CCCC1)N1CC(=O)N2[C@H](C1)[C@@H](c1ccc(/C=C/c3ccccc3)cc1)[C@@H]2CO,0.84
COc1ccc(S(=O)(=O)Nc2ccc3c(c2)CC(=O)N([C@@H](C)CO)C[C@H](C)[C@H](CN(C)C(=O)Nc2c(C)noc2C)O3)cc1,2.6
CN(C)C(=O)c1ccc(-c2ccc(C3[C@@H]4CN(C(=O)C5CC5)C[C@H]3N4)cc2)cc1 (some centres not stated),1.4
Cc1ccc(-c2ccc([C@H]3[C@@H](CO)N4C(=O)CN(C(=O)Cc5ccccn5)C[C@@H]34)cc2)cc1,-1.3
O=C(NC[C@@H]1N[C@@H](CO)[C@@H]1c1ccccc1)C1CC1,3.8
N#C[C@@H]1[C@H](c2ccc(C#CCC3CCCC3)cc2)[C@@H](CO)N1C(=O)c1ccccn1,1.2
O=C(C1CCC1)N1CC(=O)N2[C@H](C1)[C@H](c1ccc(C#CCc3ccccc3)cc1)[C@@H]2CO,-3*
